This is a sample that favours compounds with a hit; in the whole collection about 10% have one here.
G9a inh – blocks human histone lysine methyltransferase G9a; Q96KQ7; AID 504332; G9a H3K9 monomethylation, AlphaScreen, 2 h; hit rate 8.8% among 350,000; Potency, µM (doses to about 102 µM), hits mostly inhibitors; further: nearly all actives have a fitted effect of over 75% in size
Target sequence (Q96KQ7 913-1193 limits assumed): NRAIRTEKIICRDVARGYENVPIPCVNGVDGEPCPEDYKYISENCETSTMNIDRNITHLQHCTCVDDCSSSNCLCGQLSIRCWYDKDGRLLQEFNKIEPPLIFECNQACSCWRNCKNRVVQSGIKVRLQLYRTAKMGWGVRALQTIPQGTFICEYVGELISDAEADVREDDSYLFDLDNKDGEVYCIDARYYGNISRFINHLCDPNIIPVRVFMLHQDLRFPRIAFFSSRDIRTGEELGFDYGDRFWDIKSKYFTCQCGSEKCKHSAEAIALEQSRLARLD
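Enzyme 20 nM + cpd, 15 min RT; add b-H3K9 pep 500 nM / SAM 20 uM; 2 h RT; anti-H3K9me1 Ab 0.5 ug/mL + SA donor / anti-rabbit acceptor beads 20 ug/mL each, 10 min; AlphaScreen read.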
HP1b chromo inh – blocks HP1-beta chromodomain binding to methylated histone tails | P83916 | AlphaScreen HP1-beta / biotin-H3K9me3 peptide binding | Potency, µM (titrated, usually from 114 µM), most hits filed as inhibitors | hit rate 0.56% among 390,000 | AID 540317; further: nearly all actives have a fitted effect of over 70% in size
Target sequence (P83916 whole entry, looked up): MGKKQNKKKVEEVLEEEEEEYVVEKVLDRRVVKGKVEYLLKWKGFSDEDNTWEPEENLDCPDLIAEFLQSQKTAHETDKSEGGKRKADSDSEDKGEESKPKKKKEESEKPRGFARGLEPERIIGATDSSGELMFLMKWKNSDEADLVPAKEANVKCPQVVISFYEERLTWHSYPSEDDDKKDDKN
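AlphaScreen: HP1-beta (50 nM) preformed 30 min with biotin-H3(1-18)K9me3 peptide (50 nM) in PBS pH 7.4, 0.01% Tween-20. Compound added for 30 min at RT, then streptavidin donor/nickel chelate acceptor beads (10 ug/mL) for 30 min.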
GLS inh – blocks human kidney-isoform glutaminase activity. O94925. GLS enzymatic activity, qHTS titration. AID 624170. hit rate 0.21% among 410,000. Potency, µM (top dose mostly 45.5 µM), hits mostly inhibitors
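Two-point fluorescence kinetic (t0, 30 min RT) for hKGA; glutamate detected via glutamate oxidase–HRP–Amplex Red. Substrate: 1 mM L-glutamine solution; buffer 45 mM KH2PO4, pH 8.2.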
BAZ2B block – BAZ2B (human) inhibition | Q9UIF8 | hit rate 4.4% among 360,000 | Potency, µM (titrated, usually from 114 µM), most hits filed as inhibitors | AlphaScreen BAZ2B-H3K14Ac peptide displacement; further: nearly all actives have a fitted effect of over 60% in size
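Compounds, titrated to a top concentration of 110 uM, were incubated 30 min at room temperature with preformed BAZ2B/acetyl-K14 H3 peptide complex (50 nM each). Proximity signal was measured by AlphaScreen after 20 min with beads.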
JMJD2A Tudor – blocks the human JMJD2A Tudor domain; hit rate 4.4% among 390,000; Potency, µM (highest dose often 114 µM), actives largely listed as inhibitors; O75164; AlphaScreen JMJD2A-Tudor / H3K4me3 peptide binding; further: nearly all actives have a fitted effect of over 50% in size
L3MBTL1 block – blocks human L3MBTL1 | Q9Y468 | AlphaScreen L3MBTL1–H3K9me1 peptide binding | Potency, µM (top dose mostly 57.1 µM), actives largely listed as inhibitors | hit rate 0.66% among 230,000; further: nearly all actives have a fitted effect of over 60% in size
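Displacement of a biotinylated histone H3(1-15) peptide monomethylated at Lys9 (75 nM) from L3MBTL1 (50 nM) was measured by AlphaScreen after a 30 min room-temperature compound incubation; cefsulodin titration served as intraplate control.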
Each line names hits and unclear results; the compound was inactive in the other large screens. The call rests on the fitted dose curve; in most records, active means well fitted curve in the direction sought with a large enough effect; inconclusive means small, poorly fitted or top-dose-only effect, or another doubt; inactive means no such curve, though single readings can be large; an effect the other way counts as inactive or inconclusive.

O=C(NCc1ccco1)c1cnn2c1NC(c1ccccc1)CC2C(F)(F)F (stereo not given)	JMJD2A Tudor inconclusive
O=C(CNC1CCCCCC1)Nc1ccc(N2CCCC2)cc1	G9a inh 28µM, BAZ2B block inconclusive (no result: HP1b chromo inh, GLS inh, JMJD2A Tudor)
COc1ccccc1NC(=O)C(C)N(C)CC(=O)Nc1cccc2ccccc12 (stereo not given)	none (no result: G9a inh, BAZ2B block)
COc1ccc(NC(=S)NNC(=O)c2cccs2)cc1	G9a inh 40µM
O=C(CCN1C(=O)/C(=C/c2ccccc2F)SC1=S)Nc1ccccn1	BAZ2B block inconclusive (no result: L3MBTL1 block)
Cc1ccc2c(Cl)c(Cc3ccccc3)c(=S)[nH]c2n1	HP1b chromo inh inconclusive, JMJD2A Tudor 32µM (no result: G9a inh, BAZ2B block, L3MBTL1 block)
O=C(c1ccccc1Cl)N1CCN(c2ncccn2)CC1	none (no result: G9a inh, BAZ2B block, L3MBTL1 block)
O=C(Nc1cc(Cl)ccc1-n1cncn1)c1cncc(Br)c1	none
CCOc1cccc2sc(NC(=O)CS(=O)(=O)c3ccc(C)cc3)nc12	none (no result: L3MBTL1 block)
Cc1ccc(NC(=O)CN(C)C(=O)COc2cccc3cccnc23)cc1	G9a inh inconclusive, BAZ2B block 50µM, JMJD2A Tudor inconclusive, L3MBTL1 block inconclusive
Cc1c(NC(=O)Oc2ccccc2)sc(=S)n1C	G9a inh 45µM, BAZ2B block inconclusive (no result: L3MBTL1 block)
Cc1nnc(Sc2cc(NCCCO)c([N+](=O)[O-])c3nonc23)s1	G9a inh 5.6µM, HP1b chromo inh 13µM, GLS inh inconclusive, JMJD2A Tudor 28µM
Cc1cccc(-c2nn3c(=O)cc(CN4CCN(C(=O)/C=C/c5ccccc5)CC4)nc3s2)c1	none (no result: L3MBTL1 block)
O=C(c1ccco1)c1coc2c1cc(O)c1ccccc12	G9a inh 40µM, JMJD2A Tudor inconclusive
CCOc1ccccc1C=NNC(=O)c1cccc2ccccc12	none (no result: G9a inh, BAZ2B block, L3MBTL1 block)
COc1cc(/C=C2\SC(=S)N(NS(=O)(=O)c3ccccc3)C2=O)ccc1O	G9a inh 40µM, HP1b chromo inh inconclusive, BAZ2B block inconclusive, JMJD2A Tudor inconclusive
CCC(C)(C)n1nnnc1C(c1cc2ccc(OC)cc2[nH]c1=O)N1CCc2ccccc2C1 (stereo not given)	G9a inh 2.5µM
COc1cc(C2C=C(C(=O)O)Nc3ncnn32)ccc1O (stereo not given)	G9a inh 13µM, JMJD2A Tudor 79µM (no result: L3MBTL1 block)
Cc1cc(C)c(S(=O)(=O)Nc2ccc(-c3ccc(N4CCCCC4)nn3)cc2)cc1C	none (no result: L3MBTL1 block)
O=C(c1ccccc1)c1cccs1	none (no result: L3MBTL1 block)
CCCn1c(S(=O)(=O)O)nc2ccccc21	G9a inh 50µM (no result: L3MBTL1 block)
Cc1ccc(NC(=O)Cn2c(=O)n(-c3ccc(Cl)c(Cl)c3)c(=O)c3c(C)c(C)sc32)c(C)c1	none (no result: L3MBTL1 block)
COc1cc(NC(=O)Cn2c(=O)n(Cc3ccccc3Cl)c(=O)c3cc(OC)c(OC)cc32)cc(OC)c1	none (no result: L3MBTL1 block)
COC(=O)c1cc(NC(=O)c2ccccc2)c(=O)oc1C	G9a inh 45µM (no result: L3MBTL1 block)
CCc1n[nH]c(=S)n1/N=C/c1cc(Br)c(O)c(OC)c1	G9a inh 7.9µM, JMJD2A Tudor 5.6µM
Cc1cccc(C(=O)Nc2nnc(-c3ccco3)o2)c1	BAZ2B block 45µM, JMJD2A Tudor inconclusive
c1ccc(CCc2nn3c(Cc4ccccc4)nnc3s2)cc1	G9a inh inconclusive, HP1b chromo inh inconclusive, GLS inh inconclusive
CCc1nc2ccccc2n2c(-c3ccccc3)c3c(=O)n(C)c(=O)n(C)c3c12	none (no result: L3MBTL1 block)
CCc1ccccc1NC(=O)C(C)n1nc(-c2ccc(C)c(C)c2)ccc1=O (stereo not given)	JMJD2A Tudor inconclusive (no result: L3MBTL1 block)
CSC1=NSC2=NC(=O)/C(=C\c3coc4ccccc4c3=O)C(=N)N12	G9a inh inconclusive, BAZ2B block inconclusive
COc1ccc(N=Cc2[nH]c3ccccc3c2O)cc1	G9a inh 6.3µM (no result: L3MBTL1 block)
COC(=O)c1c(-c2ccc(Cl)cc2)noc1N1CCN(c2cccc(OC)c2)CC1	none (no result: L3MBTL1 block)
O=C(C1=C(O)C(=O)N(CC2CCCO2)C1c1cccnc1)c1ccco1 (stereo not given)	G9a inh 40µM, BAZ2B block inconclusive, JMJD2A Tudor inconclusive
Cc1csc2nc(COc3ccccc3NC(=O)c3ccco3)cc(=O)n12	none (no result: L3MBTL1 block)
CN1CCC(N(C)C(=O)COc2ccccc2-c2ccccc2)CC1	none
Cc1c(C(=O)Nc2ccncc2)sc2nc(-c3ccc(F)cc3)cn12	G9a inh 40µM
CN(Cc1ccccc1)C(=O)CN1CCN(S(=O)(=O)c2ccc(Cl)c(Cl)c2)CC1	G9a inh inconclusive
O=C(c1ccccc1)c1ccc(Oc2ccc([N+](=O)[O-])cc2[N+](=O)[O-])cc1	HP1b chromo inh inconclusive, JMJD2A Tudor 7.1µM (no result: G9a inh, BAZ2B block, L3MBTL1 block)
COc1cccc(OC)c1C(=O)Nc1ccccc1NC(=O)c1c(OC)cccc1OC	G9a inh 79µM (no result: L3MBTL1 block)
Cc1nnc(C)n1/N=C/c1cccs1	none
CCCCN(CCCC)CC(O)c1cc(Cl)cc2c1-c1ccc(Cl)cc1/C2=C/c1ccc(Cl)cc1 (stereo not given)	none (no result: HP1b chromo inh, BAZ2B block, JMJD2A Tudor, L3MBTL1 block)
COCCn1c(=S)[nH]c2cc(C(=O)N3CCC(C(N)=O)(N4CCCCC4)CC3)ccc2c1=O	G9a inh 35µM, JMJD2A Tudor inconclusive
O=C1C=C(NCc2ccccc2)c2ccccc2C1=O	G9a inh inconclusive, L3MBTL1 block 22µM
CCCn1cc2c(c1-c1ccc(C)cc1)c(=O)n(C)c(=O)n2C	BAZ2B block inconclusive (no result: G9a inh)
Clc1ccccc1CNCCCSc1nnnn1-c1ccccc1	none (no result: L3MBTL1 block)
O=C(Nc1cccc(C(F)(F)F)c1)C1CCCN(S(=O)(=O)c2cccc3nonc23)C1 (stereo not given)	none (no result: L3MBTL1 block)
NS(=O)(=O)c1ccc(NC(=O)COC(=O)C2CCCCC2)cc1	none
COC(=O)c1[nH]c2cc(OC)c(OC)cc2c1NC(=O)Oc1ccccc1	G9a inh 2.8µM, JMJD2A Tudor inconclusive (no result: L3MBTL1 block)
COc1ccc(Nc2nc3c([nH]2)c(=O)[nH]c(=O)n3C)cc1	G9a inh 50µM
Cc1ccc(NC2(c3ccccc3)C(=O)c3ccccc3C2=O)cc1F	G9a inh 13µM, BAZ2B block inconclusive, JMJD2A Tudor inconclusive (no result: L3MBTL1 block)
CCn1cc(C(=O)NC(=S)Nc2ccccc2[N+](=O)[O-])cn1	BAZ2B block inconclusive (no result: L3MBTL1 block)
N#Cc1c(SCC(N)=O)nc2c(c1-c1ccncc1)CCCC2	G9a inh 39.8µM, JMJD2A Tudor inconclusive
O=c1cnc2cnc(N3CCNCC3)nc2n1C1CC1	none (no result: HP1b chromo inh, GLS inh, BAZ2B block, JMJD2A Tudor, L3MBTL1 block)
COCCNC(=O)NC1(C(F)(F)F)Oc2ccc(Cl)cc2O1 (stereo not given)	G9a inh 40µM
O=C(COC(=O)c1cc(Br)ccc1O)NNC(=O)c1ccc(Cl)cc1	G9a inh 45µM

Assay outcomes (PubChem BioAssay)
